Laboratory results as given in PubChem BioAssay AID588689 (Southern Research Specialized Biocontainment Screening …, 2011).
In all, about 340,000 compounds went through this assay and about 1,000 (0.29%) were called active. No stated cut-off is given here; in the data, inconclusive means inhibition above about 29% without an active follow-up result; inactive means below that. Only a sample is shown. Results with a measured potency or affinity are listed apart.

Target: Genome polyprotein (Dengue virus type 2 (strain 16681-PDK53)) (UniProt P29991)
Test: flavivirus cap methylation enzyme inhibition – biochemical, confirmation dose response, primary screen (AID 588689)
Conditions: Dengue-2 NS5 methyltransferase capping enzyme assay, at 25 µM, stronger effect = higher value
[1] = measured here: pilot screen replicate inhibition

Compound | inhibition | inhibition [1]
CN(C)C(CNC(=O)C1CCN(S(=O)(=O)c2cccc(C(F)(F)F)c2)CC1)c1ccccc1 (stereo unspecified) | 0% (inactive) | –
O=C(COc1ccc(F)c(Cl)c1)Nc1ccc(N2CCOCC2)cc1 | -11.9% (inactive) | –
CCCC(C(=O)O)N1C(=O)/C(=C/c2cccn2C)SC1=S (stereo unspecified) | -53.1% (inactive) | –
CN1C(=O)/C(=C2\SC(=S)N(C(CCC(=O)O)C(=O)O)C2=O)c2ccccc21 (stereo unspecified) | 8.73% (inactive) | –
O=C(O)C(Cc1ccc(O)cc1)N1C(=O)c2ccccc2C1=O (stereo unspecified) | -2.65% (inactive) | –
Cc1c(N2C(=O)/C(=C3\C(=O)N(CC(=O)O)c4ccccc43)SC2=S)c(=O)n(-c2ccccc2)n1C | 36.3% (inactive) | –
O=C(Nc1ccccc1)N1CCNCC1 | -6.32% (inactive) | –
CC1(C)OC1(C#N)c1ccccc1 (stereo unspecified) | -5.44% (inactive) | –
CCN(CC)S(=O)(=O)c1ccc(Nc2ccc(-c3ccc4c(c3)OCCO4)nn2)cc1 | -4.94% (inactive) | –
CC(=O)N1CCN(c2ccc(NC(=S)NC(=O)c3ccc(C)c([N+](=O)[O-])c3)cc2)CC1 | -2.35% (inactive) | –
O=C(NC(=O)c1cc([N+](=O)[O-])ccc1Cl)C1=C(N2CCCC2)COC1=O | -8.37% (inactive) | –
Cn1c(=N)c(S(=O)(=O)c2ccccc2)cc2c(=O)n3ccccc3nc21 | -8.12% (inactive) | –
CCOC(=O)C1(C)/C(=N/Nc2ccc(Cl)cc2)C(=O)C(=O)N1c1ccccc1 (stereo unspecified) | 3.28% (inactive) | –
CCOC(=O)C1(C)/C(=N/Nc2ccccc2Cl)C(=O)C(=O)N1c1ccccc1 (stereo unspecified) | -3.23% (inactive) | –
COC(C[C@@H](O)C[C@H](O)[C@@H](C)OCc1ccccc1)OC | -8.19% (inactive) | –
CC/C(=N/NC(=O)c1ccc2c(c1)OCO2)c1ccccc1O | 3.08% (inactive) | –
Cc1cccc(CN2CCN(CC(=O)N3CCCC3)C2=O)c1 | -5.66% (inactive) | –
CC(=O)C1=C(O)C(=O)N(Cc2cccnc2)C1c1ccc(C(C)C)cc1 (stereo unspecified) | -5.44% (inactive) | –
CC(=O)C1=C(O)C(=O)N(c2cc(C(C)(C)C)on2)C1c1ccc(Br)cc1 (stereo unspecified) | 13.1% (inactive) | –
CC1=NNC(=O)C1C(c1ccc(F)cc1)C(C#N)C#N (stereo unspecified) | -10.2% (inactive) | –
CC1=NN(Cc2ccccc2)C(=O)C1C(c1ccncc1)C(C#N)C#N (stereo unspecified) | 13.5% (inactive) | –
Cc1cccc(CN2CCN(C(c3ccccc3)c3ccc(Cl)cc3)CC2)c1 (stereo unspecified) | 2.93% (inactive) | –
CC1=NNC(=O)C1C(c1ccccc1)C(C#N)C#N (stereo unspecified) | -4.84% (inactive) | –
S=C(N/N=C/c1ccc(Br)cc1)N1CCCCC1 | 2.36% (inactive) | –

Compound | inhibition | inhibition [1]
CC(C)c1ccc(S(=O)(=O)N2CCN(C(=O)CCNS(=O)(=O)c3ccccc3F)CC2)cc1 | 2.2% (inactive) | –
CCN1CCN(C(=O)/C=C/c2ccc(OC)cc2)CC1 | 0% (inactive) | -2.12%
CCn1c([N+](=O)[O-])nc2c1c(=O)[nH]c(=O)n2C | -10.1% (inactive) | –
Cc1ccc(SC(CC(=O)c2ccc(C)cc2)C(=O)O)cc1 (stereo unspecified) | 16.8% (inactive) | –
Cc1ccc(SC(CC(=O)c2ccc(F)cc2)C(=O)O)cc1 (stereo unspecified) | 0% (inactive) | –
CSc1ccccc1OCc1cc(C(=O)N2CCN3CCCC3C2)no1 (stereo unspecified) | -0.87% (inactive) | –
O=C1ON=C(c2ccc(Cl)c([N+](=O)[O-])c2)/C1=C/c1cccc([N+](=O)[O-])c1O | -5.11% (inactive) | –
COc1ccc(-c2ccc(/C=C3\C(=O)N(c4ccccc4)N=C3c3ccccc3)o2)c([N+](=O)[O-])c1 | 6.61% (inactive) | –
O=C1/C(=C\c2ccc(-c3ccccc3[N+](=O)[O-])o2)C(c2ccccc2)=NN1c1ccccc1 | 68.8% (inactive) | –
COc1cc([N+](=O)[O-])ccc1-c1ccc(/C=C2\C(=O)ON=C2c2ccccc2)o1 | 30.1% (inactive) | –
O=C1ON=C(c2ccccc2[N+](=O)[O-])/C1=C/c1cccc([N+](=O)[O-])c1O | -2.21% (inactive) | –
Cc1ccc(/C=C2/C(=O)ON=C2c2ccccc2)o1 | 19.3% (inactive) | –
COc1ccc(OCC(=O)N2CCCC2=O)c([N+](=O)[O-])c1 | 0.65% (inactive) | –
CC(C)CC(NC(=O)C(NC(=O)OC(C)(C)C)C(C)C)C(=O)N1CCCC1C(N)=O (stereo unspecified) | -8.35% (inactive) | –
COc1cccc(-c2noc(CCC(=O)NCC3CCCO3)n2)c1 (stereo unspecified) | 1.45% (inactive) | –
CNC[C@@H]1OCc2cnnn2CCCC(=O)N([C@H](C)CO)C[C@H]1C | 2.27% (inactive) | –
O=C(CCNC(=O)c1ccc([N+](=O)[O-])cc1)Oc1ccc(F)c(F)c1 | -4.42% (inactive) | –
CCOC(=O)Cn1cnc2sc3c(c2c1=O)CCC3 | -3.92% (inactive) | –
Cn1ccnc1SCC(=O)Nc1cc(F)ccc1F | -1.95% (inactive) | –
COc1cccc2c1C(=O)C=C(C)C2=O | 5.85% (inactive) | –
COC1=CC(=O)c2ccccc2C1=O | 0.72% (inactive) | –
Cc1ccc(C)c(OCC(O)CN2CCc3ccccc3C2)c1C (stereo unspecified) | -0.98% (inactive) | –
CNS(=O)(=O)c1cccc(C(=O)NCC(c2ccco2)N(C)C)c1 (stereo unspecified) | -4.17% (inactive) | –
Cc1ccc(NC(=O)COC(=O)C2C3CC4OC(=O)C2C4C3)cc1 (stereo unspecified) | -4.16% (inactive) | –

Compound | inhibition | inhibition [1]
COc1ccc(N2CC(C(=O)OCC(=O)Nc3cccc(C)c3)CC2=O)cc1 (stereo unspecified) | -2.68% (inactive) | –
CCC(c1ccc(O)c(O)c1)C(CC)c1ccc(O)c(O)c1 (stereo unspecified) | -0.78% (inactive) | –
CCC(c1ccc(O)cc1)C(CC)c1ccc(O)cc1 (stereo unspecified) | -4.4% (inactive) | –
O=C(O)c1ccccc1SCc1csc(-c2ccccc2)n1 | -4.89% (inactive) | –
O=C(Cc1ccc(Br)cc1)NCCCn1ccnc1 | -12.3% (inactive) | –
COC(=O)CNC(c1ccccc1)c1cc(Br)ccc1NS(=O)(=O)c1ccccc1 (stereo unspecified) | -1.28% (inactive) | –
CC(=O)Nc1ccccc1NS(=O)(=O)c1cccc([N+](=O)[O-])c1 | -5.88% (inactive) | –
CC(=O)Nc1ccccc1NS(=O)(=O)c1ccc(Cl)cc1 | -10.2% (inactive) | –
CCc1ccc(S(=O)(=O)Nc2ccc(O)c3ccccc23)cc1 | 36.9% (inactive) | –
Cc1ccc(S(=O)(=O)Nc2ccc(Br)cc2C(NCC(=O)O)c2ccccc2)cc1 (stereo unspecified) | -7.12% (inactive) | –
CCc1ccc(S(=O)(=O)NC(CC(=O)O)c2ccccc2)cc1 (stereo unspecified) | -2.12% (inactive) | –
Cc1oc2c(cc(NS(=O)(=O)c3ccc(Cl)cc3)c3ccccc32)c1C(=O)O | 14.3% (inactive) | –
O=C(c1ccccc1NS(=O)(=O)c1cccc([N+](=O)[O-])c1)N1CCCC1 | -1.62% (inactive) | –
COc1ccccc1OCC(=O)OCC(=O)NC1CCCCC1 | 1.94% (inactive) | –
Cc1ccc(CNC(=O)C(C)C2Sc3ccccc3NC2=O)cc1 (stereo unspecified) | 3.04% (inactive) | –
CC(=O)c1ccc(S(=O)(=O)N2CCN(c3nn(C)c(=O)n(C)c3=O)CC2)cc1 | -1.46% (inactive) | –
CCn1nc(C(=O)Nc2cccc(S(=O)(=O)N3CCCC3)c2)c2ccccc2c1=O | -8.08% (inactive) | –
Cc1nc(CC(=O)NNS(=O)(=O)c2cccc(Cl)c2Cl)cs1 | -1.61% (inactive) | –
CN(C(=O)COC(=O)c1ccc(Cl)s1)C1(C#N)CCCCC1 | -4.33% (inactive) | –
Cc1ccc(S(=O)(=O)N(C)CCCC(=O)N2CCOCC2)cc1 | -2.14% (inactive) | –
CCOC(=O)c1ccc(COC(=O)c2ccc3c(c2)-c2ccccc2C3=O)cc1 | 13.5% (inactive) | –
O=C(OCc1ccc(F)cc1)c1ccc2c(c1)-c1ccccc1C2=O | 6.7% (inactive) | –
O=C(CCS(=O)(=O)c1ccc(Br)cc1)Nc1ccc(Br)cc1F | -13.3% (inactive) | –
Cc1cc(C)n2nc(SCC(=O)N(C)c3c(N)n(Cc4ccccc4)c(=O)[nH]c3=O)nc2n1 | -7.52% (inactive) | –

Compound | inhibition | inhibition [1]
CCOC(=O)N/N=C/c1cc(C)n(-c2cccc3ccccc23)c1C | 1.3% (inactive) | –
Cc1cc(C)n(CC(=O)NC2CCCCC2C)c(=O)c1C#N (stereo unspecified) | -0.74% (inactive) | –
NC1=CC(=O)C(=O)c2ccccc21 | 27.9% (inactive) | –
O=C1C=C(N2CCOCC2)c2ccccc2C1=O | 9.17% (inactive) | –
COc1ccc(C(C)=O)cc1CSc1nc2cc(C(=O)O)ccc2c(=O)n1Cc1ccccc1 | 4.46% (inactive) | –
O=C(CSc1nncs1)NCCNC(=O)CSc1nncs1 | -2.96% (inactive) | –
Cc1[nH]n(-c2ccccc2)c(=O)c1Sc1ccc(Cl)cc1 | 13.9% (inactive) | –
Cc1[nH]n(C(C)(C)C)c(=O)c1Sc1ccccc1 | -11.6% (inactive) | –
CC(C)(C)c1ccc(-c2nc(C=O)c3ccccn23)cc1 | 0% (inactive) | –
N#C/C(=C/c1cccc([N+](=O)[O-])c1)C(=O)Nc1ccccc1O | 5.78% (inactive) | –
N#C/C(=C\c1ccccc1)C(=O)NNS(=O)(=O)c1ccc(Br)cc1 | 13.6% (inactive) | –
COC(CNC(=O)c1cccnc1)OC | -7.01% (inactive) | –
COC(CNC(=O)c1coc2nc3ccccc3nc12)OC | -7.62% (inactive) | –
O=[N+]([O-])c1ccc(CN2CCC(Cc3ccccc3)CC2)cc1 | -6.79% (inactive) | –
CCN1CCN(CCCNC(=O)CNC(=O)c2nn(-c3ccc(OC)cc3)c(=O)c3ccccc23)CC1 | 0.79% (inactive) | –
CCCCCc1nnc(N)s1 | 0% (inactive) | –
CN1CCN(NC(=O)CSc2ccc(Cl)cc2Cl)CC1 | -10.7% (inactive) | –
CCOC(=O)c1c(C)nc2c(c1-c1cc(OC)ccc1OC)C(=O)c1ccccc1-2 | 0% (inactive) | 3.65%
CCOC(=O)c1c2c(n(Cc3ccccc3)c1C)C(=O)C(=O)c1ccccc1-2 | 25.5% (inactive) | –
O=C1C=C(Nc2ccc(F)cc2)c2ccccc2C1=O | 0.37% (inactive) | –
Cc1ccc(NC2=CC(=O)C(=O)c3ccccc32)cc1 | 54.8% (inactive) | 5.15%
